tim23-1 inh: growth inhibitors of tim23-1 mutant yeast | S. cerevisiae tim23-1 growth, BacTiter-Glo luminescence, 24 h | inhibition, % at 20 µM | 330,000 compounds, 1.3% hits;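 active = growth inhibition of the mutant yeast at or above 50%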;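 also: temperature-sensitive mutant grown at 25 °C; plate controls were DMSO-treated mutant yeast for no effect and medium wells lacking yeast for full effect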
V-ATPase pH: yeast V-ATPase proton transport regulation by pHLuorin | response, % at 10 µM | S. cerevisiae, pHLuorin cytosolic pH fluorescence | 350,000 compounds, 0.37% hits; in the data active = response mostly above about 7.3%, no sharp cut-off; inactive = mostly below about 5.4%; also: actives read high
TIM10 inh: growth inhibitors of TIM10 yeast strain; inhibition, % at 10 µM; S. cerevisiae TIM10 strain growth, BacTiter-Glo luminescence, 24 h; 330,000 compounds, 1.4% hits;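 active = inhibition of 40% or more at the single tested concentration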;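 also: wild-type TIM10 isogenic control strain grown at permissive 25 °C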
tim10-1 inh: tim10-1 yeast growth inhibition; S. cerevisiae tim10-1 ts strain growth, BacTiter-Glo, 24 h; 330,000 compounds, 2.2% hits; inhibition, % at 20 µM;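 active = inhibition of at least 40%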;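 also: mutant grown at 25 °C; 0% = DMSO wells with yeast and 100% = wells holding no yeast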
PfHsp90 set2: growth inhibition of yeast expressing Plasmodium Hsp90; 310,000 compounds, 0.32% hits; inhibition, % at 9.4 µM; S. cerevisiae expressing PfHsp90, BacTiter-Glo ATP, 48 h; yeast lacking PDR1 and PDR3 efflux regulators;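 active = every replicate shows inhibition above about 80%, whatever the replicate mean, limit read from the data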;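 also: 0% = DMSO neutral controls and 100% = 20 µM radicicol positive controls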
tim10-1 conf: confirmation of tim10-1 mutant yeast growth inhibitors; shares compounds with tim10-1 inh; S. cerevisiae tim10-1 ts strain growth, BacTiter-Glo, 24 h; inhibition, % at 20 µM; 7,400 compounds, 56% hits; AID 463213;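 active = inhibition of yeast growth at or above a set limit in either of two repeat tests at 20 µM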;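 also: tim10-1 mutant grown at permissive 25 °C to find synthetic lethal compounds; 0% = DMSO yeast wells and 100% = medium wells without yeast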
tim10 confirm: confirmation of TIM10 yeast growth inhibitors; 4,600 compounds, 63% hits; shares compounds with TIM10 inh; S. cerevisiae tim10 strain growth, BacTiter-Glo luminescence, 24 h; AID 463215; inhibition, % at 10 µM;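 active = inhibition of yeast growth at or above a set limit in either of two replicates at 10 µM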;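 also: this counterscreen used the strain with wild-type TIM10; 0% = yeast with DMSO and 100% = medium wells lacking yeast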
Numbers without * were called inactive; / = no result shown. Most compounds without a hit are left out; they make up all but 3.7% or so of the library.

SMILES | tim23-1 inh | V-ATPase pH | TIM10 inh | tim10-1 inh | PfHsp90 set2 | tim10-1 conf | tim10 confirm
CC(=O)c1ccc(NC(=O)c2ccc([N+](=O)[O-])o2)cc1 | -20 | 1 | 81* | 57* | 3 | 43* | 90*
Cc1ccc2c(c1)nnn2C1CCN(C(=O)C23CC4CC(CC(C4)C2)C3)CC1 | 44 | 1 | 42* | 60* | / | 41* | 38*
CCCCCCCN1CCN=C1N(C)C | -1 | -2 | -3 | -3 | -18 | / | /
N#Cc1ccccc1S(=O)(=O)N1CCN(CC(=O)Nc2ccccc2C(=O)NC2CC2)CC1 | -3 | -6 | -11 | -9 | 19 | / | /
O=C(N/N=C\c1ccccc1OCc1ccccc1)c1ccco1 | 34 | / | 50* | 43* | -12 | 22 | 31*
CCC(=O)Nc1cccc(C(=O)/C=C/c2ccc(F)cc2)c1 | 32 | 2 | 47* | 48* | 7 | 43* | 22
CCOC(=O)C1CCCN(C(=O)c2ccc(-c3ccc([N+](=O)[O-])cc3)o2)C1 (configuration not stated) | 46 | 3 | 46* | 58* | 14 | 66* | 58*
CCN(c1ccccc1)S(=O)(=O)c1ccc(C(=O)N(CCCN(C)C)c2nc3cc4c(cc3s2)OCO4)cc1 | 44 | 2 | 52* | 64* | -15 | 60* | 46*
CC1CCCCC12NC(=O)N(CC(=O)Nc1sccc1C(N)=O)C2=O (configuration not stated) | 13 | 1 | 11 | 4 | 14 | / | /
O=C(Nc1ccccc1)C1CCCCC1 | -4 | 7 | 4 | 6 | 13 | / | /
COc1cccc(-c2nnc3sc(-c4ccco4)nn23)c1 | 5 | -2 | -14 | -8 | / | / | /
NNc1nc2c(-c3ccc(F)cc3)nnn2c2ccccc12 | 26 | -12 | 74* | 46* | -16 | 56* | 73*
Nc1ccn([C@@H]2O[C@H](CNCc3cccc4c3sc3ccccc34)[C@@H](O)[C@H]2O)c(=O)n1 | / | -3 | / | / | / | / | /
CC(=O)Nc1ccc(S(=O)(=O)N[C@@H](C)C(=O)N2CCN(C/C=C/c3ccccc3)CC2)cc1 | 11 | 7 | 1 | 12 | -8 | / | /
Cc1ccccc1/C(N)=N/OC(=O)N1c2ccccc2Sc2ccccc21 | 30 | -3 | 74* | 72* | -6 | 69* | 81*
CCOC(=O)c1c(C)[nH]c(C)c1C(=O)COC(=O)c1nn(CC)c(=O)c2ccccc12 | / | -1 | / | / | / | / | /
Cc1nc2ccccc2nc1N1CCC(C)CC1 | 13 | 5 | -1 | 29 | -55 | / | /
CC1CN(c2nc3c(c(=O)n(Cc4ccc(Cl)c(Cl)c4)c(=O)n3C)n2C)CC(C)O1 (configuration not stated) | 39 | 0 | 45* | 49* | -40 | 43* | 33*
O=[N+]([O-])/C=C/c1cc2ccccc2[nH]1 | 5 | 4 | 4 | 13 | 10 | / | /
CCNC1=C(Cl)C(=O)c2ccccc2C1=O | 45 | / | 19 | 2 | -4 | / | /
COc1cccc(-c2cc3nc(C)c(C)c(N4CCN(C(=O)c5ccoc5)CC4)n3n2)c1 | / | 3 | / | / | / | / | /
O=C(COC(=O)c1ccco1)Nc1ccc(N2CCOCC2)cc1 | -5 | 2 | 0 | 10 | 2 | / | /
N/C(=N\OC(=O)c1ccccc1Br)c1cccc([N+](=O)[O-])c1 | 39 | -4 | 41* | 79* | -21 | 84* | 54*
CCNC(=S)Nc1cc(-c2ccc(Cl)cc2)[nH]n1 | 47 | 2 | 7 | 7 | -13 | / | /
Cc1nn(C(C)C(=O)N2CCCC2)c(=O)c2nn(-c3ccccc3)c(C)c12 (configuration not stated) | -4 | -3 | 8 | -4 | -9 | / | /
SMILES | tim23-1 inh | V-ATPase pH | TIM10 inh | tim10-1 inh | PfHsp90 set2 | tim10-1 conf | tim10 confirm
CCOC(=O)/C=C/C(=O)OCC(=O)Nc1cccc(Br)c1 | 39 | -2 | 51* | 47* | 21 | 33* | 29*
CC(=O)c1cc(C#N)c(Oc2cccc(C(F)(F)F)c2)nc1C | -8 | -1 | -38 | -32 | -7 | / | /
O=C(COC(=O)COc1ccccc1)NC12CC3CC(CC(C3)C1)C2 | 16 | 0 | 4 | 17 | 5 | / | /
S=c1[nH]nc(COc2ccccc2)n1/N=C/c1ccc(Br)s1 | 43 | 4 | 46* | 47* | -20 | 34* | 49*
CN(C)CCCN(C(=O)c1ccc2ccccc2c1)c1nc2cc3c(cc2s1)OCO3 | 21 | 0 | 46* | 50* | 4 | 43* | 35*
Cc1ccc(S(=O)(=O)N(C)Cc2ccc(C(=O)N/N=C3\CCCC(=O)C3)cc2)cc1 | 9 | 3 | -2 | 10 | 6 | / | /
Cc1cc(N2C(=O)C=CC2=O)c([N+](=O)[O-])cc1C | 4 | -1 | 83* | 95* | 117* | 93* | 95*
Cc1cc(/C=N/NC(=O)c2ccc(O)cc2)c(C)n1CC(C)C | 5 | -2 | 0 | 13 | -12 | / | /
CCCCOc1ccc(CONS(=O)(=O)c2ccc(NC(C)=O)cc2)cc1Cl | 14 | 4 | 62* | 55* | 1 | 47* | 48*
N/C(=N\OC(=O)c1cccnc1)c1ccc(Cl)cc1Cl | 41 | -5 | 41* | 44* | -2 | 41* | 21
C/C(CCc1ccccc1)=N\NC(=S)NCCc1ccccc1 | 30 | -5 | 4 | 27 | 27 | / | /
CCOC(=O)C1=NN(c2ccccc2C)C2=NC(C)=C(C(=O)OC)C(c3cccs3)N12 (configuration not stated) | 37 | 4 | 42* | 41* | / | 18 | 20
CCCCN1C2=NC(c3ccccc3)CN2c2ccccc21 (configuration not stated) | -20 | 2 | -18 | -20 | 5 | / | /
CC(C(=O)N1CCc2ccccc21)N1CCN(Cc2ccccc2)CC1 (configuration not stated) | -8 | -2 | -23 | 9 | 32 | / | /
COc1cc(NC(=O)c2ccc([N+](=O)[O-])o2)ccc1NC(=O)c1ccco1 | 46 | 4 | 47* | 46* | 11 | 45* | 60*
CCCn1c(/N=C/c2c[nH]c3ccccc23)nc2ccccc21 | 37 | 5 | 2 | 26 | 11 | / | /
COc1ccc(CNC(=O)COC(=O)c2ccc(F)c(S(=O)(=O)N3CCCCC3)c2)cc1OC | 10 | -2 | -19 | -4 | 7 | / | /
CC(=NC1CCCC1)c1c(C)[nH]n(-c2nc3ccccc3s2)c1=O | 9 | -1 | 2 | 19 | 9 | / | /
C=CCNC(=S)N/N=C(\C)c1cccnc1 | 5 | 0 | -17 | 22 | / | / | /
Nc1cc(C(F)(F)F)ccc1NCCc1ccccn1 | -1 | 1 | 6 | 34 | 10 | / | /
